Source: PubChem BioAssay (NCATS)
Records with an inconclusive call do not appear. Values without a mark were called inactive. Activity calls are given as the source filed them. The call rests on the fitted dose curve; in most records, active means well fitted inhibition curve with a large enough effect; inconclusive means small, poorly fitted or top-dose-only effect; inactive means flat fitted curve, though single readings scatter.

These compounds were tested on KB-3-1 (assay: Cytotoxic Profiling of Annotated Libraries Using Quantitative High-Throughput Screening (AID 1296008; further: nearly all actives have a fitted effect of over 60% in size)). Settings: Five cell lines viability, CellTiter-Glo ATP luminescence, 48-72 h; max response: active compounds read low.
Procedure, shortened: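 Cells exposed to compounds for 48 or 72 hr at 37 degrees Celsius. Viability read as ATP-coupled luminescence with CellTiter-Glo after 10 min at room temperature.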
On the % scale 0 is the no-effect control and ±100 the full control effect; potency means the concentration at half of the fitted maximal effect.

Row | SMILES | max response [%] | outcome | Potency
1 | Cc1ccnn1-c1ccc(C(=O)N2CCN(S(=O)(=O)c3ccc(Cl)c(C(F)(F)F)c3)CC2)cc1 | -18.8 | – | –
2 | Fc1ccc(N2CCCCC2)c(NC(=S)c2ccncc2)c1 | -9.62 | – | –
3 | O=C(Cc1c(F)cccc1F)Nc1cc(OCc2ccc(Cl)cc2)ccn1 | – | inactive | –
4 | CCN(c1cc(-c2ccc(CN3CCOCC3)cc2)cc(C(=O)NCc2c(C)cc(C)[nH]c2=O)c1C)C1CCOCC1 | -1.86 | – | –
5 | C/C=C(/C)C(=O)O[C@@H]1C[C@@H](OC(=O)CC(C)C)C2(C)C3C(=O)C=C(C)C2C3C1(C)C (stereo not given in full) | 5.54 | – | –
6 | COc1ccc(S(=O)(=O)N2CCC[C@H]2C(=O)Nc2cc(C)cc(C)c2)cc1 | – | inactive | –
7 | Nc1nccc(-c2c(-c3ccc(F)cc3)ncn2C2CCCCC2)n1 | -18.1 | – | –
8 | CC(C)c1cc(-c2ccc(F)c3ccccc23)nc(N)n1 | -2.32 | – | –
9 | CNc1cccc(CCOc2ccc3c(c2)CN(CC(F)(F)F)C(=O)[C@H](CC(=O)O)C3)n1 | -2.45 | – | –
10 | OC[C@H]1O[C@@H](OC/C=C/c2ccc(O)cc2)[C@H](O)[C@@H](O)[C@@H]1O | -4.8 | – | –
11 | Cn1ccc(NC(=O)c2cc(Oc3ccc(C(=O)N4CCC4)c(F)c3)c3c(c2)OC(C)(C)C3)n1 | 1.91 | – | –
12 | COc1ccc2nc3n[nH]c(C)c3c(NCCOCCO)c2c1 | 2.11 | – | –
13 | C=C(C(=O)OC[C@H]1O[C@@H](OC(=O)/C=C/c2ccccc2)[C@H](O)[C@@H](O)[C@@H]1O)C(O)CO (stereo not given in full) | -8.71 | – | –
14 | COc1ccccc1C(=O)Nc1cc2c(cc1N1CCCC1)n(C)c(=O)n2C | -11.6 | – | –
15 | Clc1cccc(COc2cncc(N3CCNCC3)n2)c1 | -0.792 | – | –
16 | CCOc1cn(-c2ccc(F)cc2C)nc1C(=O)Nc1ccc(Oc2ccnc3cc(OC)c(OC)cc23)c(F)c1 | 5.26 | – | –
17 | O=C(Nc1ccccc1Br)NC1CCN(c2ccc(C(F)(F)F)cn2)C1 (stereo not given) | -16.5 | – | –
18 | COc1cccc(NCCC2(c3ccccc3)CC(C)(C)OC(C)(C)C2)c1 | -14.2 | – | –
19 | CC1(NC(=O)c2ccc(C#Cc3cccc(F)c3)cn2)COC1 | -5.29 | – | –
20 | O=C(NCCN1CCC(n2c(=O)[nH]c3ccccc32)CC1)c1cc2cc(F)ccc2[nH]1 | 1.32 | – | –
21 | Cc1c(C(=O)Nc2ccc(N3CCC(N4CCOCC4)CC3)c(C#N)c2)cnn1-c1ccc(Cl)cc1 | – | – | 1460 nM (active)
22 | CCN1CCC[C@@H]1CNC(=O)c1ccc2c(c1)NC(=O)c1cccc(C)c1S2 | – | inactive | –
23 | O=C(CNC(=O)c1cccc(C(F)(F)F)c1)N[C@@H]1CCN(Cc2ccc(Cl)cc2)C1 | -17 | – | –
24 | CC1=CC2/C=C(\C)CCC3OC(C)(C)OC3CCC(=O)C23C(=O)NC(CC(C)C)C3C1C (stereo not given) | 3.72 | – | –
25 | CC1(CO)CC2C(O)C3=C(CC(C)(O)C2C1)C(=O)OC3 (stereo not given) | 9.13 | – | –
